Compound activity: PubChem, National Center for Advancing Translational Sciences (NCATS)
An excerpt weighted towards active compounds, which were near 8.3% of everything screened.
Giardia kill: Small Molecules that selectively kill Giardia lamblia: qHTS | 340,000 tested, 0.15% active | Giardia lamblia trophozoite viability | activity change, % at 7.66 µM, hits read low; in the data active = activity change below about -80%; inconclusive = between about -30% and that limit;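 note: parasites exposed to compound for two days anaerobically before the ATP read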
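Giardia trophozoites, 100 cells per well, were exposed to compounds for 48 hrs at 37 deg C under anaerobic conditions; viability was then read as ATP content by bioluminescence after 15-30 min at room temperature.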
Gal4-VP16 FLuc: VP16 counterscreen qHTS for inhibitors of ROR gamma transcriptional activity; 310,000 tested, 3.5% active; Potency, µM (doses to about 53.6 µM), actives largely listed as inhibitors; Drosophila S2 Gal4-VP16 UAS-luciferase, luminescence, 20 h; AID 2546, 2010;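 note: Gal4-VP16 expression switched on by copper sulfate through the metallothionein promoter; nearly all actives have a fitted effect of over 50% in size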
RORg inh: qHTS for inhibitors of ROR gamma transcriptional activity; AID 2551, 2010; 310,000 tested, 5.4% active; Drosophila S2 Gal4-RORgamma UAS-luciferase reporter, 20 h; Potency, µM (highest dose often 53.6 µM), usual class: inhibitors; Nuclear receptor ROR-gamma (Mus musculus), P51450; note: nearly all actives have a fitted effect of over 60% in size
Target sequence (P51450 whole entry, looked up, the tested form may be a part): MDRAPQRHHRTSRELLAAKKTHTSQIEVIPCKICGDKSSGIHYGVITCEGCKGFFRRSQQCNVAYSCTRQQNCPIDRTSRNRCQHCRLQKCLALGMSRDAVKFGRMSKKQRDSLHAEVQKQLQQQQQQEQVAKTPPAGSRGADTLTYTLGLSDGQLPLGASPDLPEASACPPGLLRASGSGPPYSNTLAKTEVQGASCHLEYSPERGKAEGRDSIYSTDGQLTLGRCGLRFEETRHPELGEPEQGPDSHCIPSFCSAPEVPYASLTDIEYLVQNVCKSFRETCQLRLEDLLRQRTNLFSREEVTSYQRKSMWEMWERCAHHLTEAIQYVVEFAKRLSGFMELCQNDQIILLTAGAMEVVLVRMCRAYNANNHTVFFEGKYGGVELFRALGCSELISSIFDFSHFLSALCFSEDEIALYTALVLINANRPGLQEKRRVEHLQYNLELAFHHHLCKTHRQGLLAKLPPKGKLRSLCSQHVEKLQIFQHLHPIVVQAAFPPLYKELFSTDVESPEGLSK
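Stably transfected Drosophila Schneider cells are the test system, with ROR gamma fused to Gal4 and luciferase under UAS control; luminescence is read after 20 hr of 700 uM copper sulfate induction at ambient temperature.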
SW480 rerep: A quantitative high throughput screen for small molecules that induce DNA re-replication in SW480 colon adenocarcinoma cells | SW480 DNA re-replication, Hoechst DNA content imaging, 48 h | Potency, µM (doses to about 46.1 µM), actives largely listed as activators | 340,000 tested, 1.8% active | AID 624297, 2012; note: nearly all actives have a fitted effect of over 55% in size
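Cells (250 per well) received 23 nL compound or DMSO by pin tool and were kept 48 hr at 37 C, 5% CO2. Nuclei were then stained with Hoechst for 40 min and scanned for DNA content.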
Chronic BCR inh: qHTS Assay to Find Inhibitors of Chronic Active B-Cell Receptor Signaling. ABC-DLBCL IkBa-CBG/CBR reporter, luminescence ratio, 4 h. Potency, µM (top dose mostly 46.1 µM), hits mostly inhibitors. 340,000 tested, 0.05% active. AID 493014, 2011; active = well fitted inhibition curve with a large enough effect in the signal ratio, with a control signal flat, not every such curve was filed as active; inconclusive = small, poorly fitted or top-dose-only effect, or effect the other way, or a change in a side signal; the % refers to the signal ratio
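TMD8 human ABC-DLBCL cells with doxycycline-inducible IκBα–green luciferase fusion and unfused red luciferase, in 0.5% FBS medium; compounds up to 46 uM, 4 h at 37C. Green/red luminescence ratio, filter-overlap corrected, fitted to concentration-response curves.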
MCF10A rerep: A quantitative high throughput screen for small molecules that induce DNA re-replication in MCF 10a normal breast cells; MCF 10A DNA re-replication, Hoechst nuclear intensity, 48 h; Potency, µM (top dose mostly 46.1 µM), hits mostly activators; 350,000 tested, 2.9% active; note: nearly all actives have a fitted effect of over 50% in size
Numbers stand for hits; i = inactive; ? = inconclusive; nt = no result given; [ ] = dose if it differs, or a comment. Unless noted, calls come from the whole dose curve; as a rule, active = well fitted curve in the direction sought with a large enough effect; inconclusive = small, poorly fitted or top-dose-only effect, or another doubt; inactive = no such curve, though single readings can be large; an effect the other way counts as inactive or inconclusive.

SMILES	Giardia kill	Gal4-VP16 FLuc	RORg inh	SW480 rerep	Chronic BCR inh	MCF10A rerep
Cn1c(CCN2CCN(c3ccccn3)CC2)nc2cc(NS(=O)(=O)c3ccccc3)ccc21	i	i	i	?	i	23µM
Clc1cccc(Nc2ncnc3c2cnn3-c2ccccc2)c1	i	22µM	10µM	i	?	?
Nc1nonc1C(=O)NCCNCc1cc(Br)ccc1OCc1ccc(F)cc1	i	13µM	i	i	i	?
COC(=O)c1ccccc1NC(=S)NC(=O)c1ccccc1C	i	?	7.9µM	?	?	?
CCC(=O)Nc1cccc(C2=NN(c3ccccc3)C(c3ccc(OC)cc3)C2)c1 (centres undefined)	i	i	i	18µM	i	?
CC1=NN(C(N)=S)C(=O)C1N=Nc1c(Cl)cc([N+](=O)[O-])cc1Cl (centres undefined)	i	1.58µM	0.355µM	i	?	i
Cc1ccc(NC(=S)N=Nc2c(O)[nH]c3ccccc23)cc1	i	1.3µM	0.32µM	?	?	?
COCC(=O)N/N=C\c1ccccc1OC/C=C/c1ccccc1	i	i	i	?	i	i
CC(C)Oc1cccc(C(=O)NC(=S)Nc2ccc3c4c(cccc24)CC3)c1	i	?	11µM	i	i	?
CCc1ccc(NC(=O)CC2C(=O)N(c3ccc(Cl)cc3)C(=O)N2C2CCCC2)cc1 (centres undefined)	i	nt	nt	nt	nt	nt
N#CCSc1nnc(Cc2cccs2)n1C1CCCCC1	i	i	i	i	i	i
O=C(O)CC/C(=N/Nc1ncc(C(F)(F)F)cc1Cl)C(=O)O	i	?	13µM	i	i	i
CCN(CC)CCNC(=O)c1ccc(N2CCCCC2)c(NS(=O)(=O)c2ccc(C)cc2)c1	i	i[0.365 µM]	i	26µM	i	i
CNC(=O)c1ccc(-c2sc3nc(N4CCOCC4)c4c(c3c2N)CCCC4)o1	i	i	i	7.3µM	i	?
C=CCSc1nc(-c2ccc(OC)cc2)c(C#N)c(=O)n1CC=C	i	i	i	i	i	20.6µM
O=C(Nc1ccc(Br)c2ccccc12)c1ccc2ccccc2c1O	i	?	?	i	?	3.3µM
O=C(COc1ccccc1F)N/N=C1\CCCc2ccccc21	i	?	4µM	i	?	?
S=c1[nH]nc(-c2ccco2)n1/N=C/C=C/c1ccccc1	i	?	2.5µM	i	?	i
CN1C(=O)S/C(=C\c2ccc(-n3cncn3)cc2)C1=O	i	i	i	i	i	i
CCOC(=O)Cc1csc(NC(=O)CSc2nnc(-c3ccncc3)o2)n1	i	i	?	15µM	i	i
O=C(NCc1ccco1)C1CC(c2ccccc2C(F)(F)F)=NO1 (centres undefined)	i	i	i	i	i	i
COc1ccc(NC(=O)c2ccc(COc3ccccc3OC)o2)cc1OC	i	i	i	i[9.22 µM]	?	i
COc1ccc(CC(=O)OC(C)C(=O)Nc2ccc(Cl)cn2)cc1 (centres undefined)	i	nt	nt	i	i	i
C/C(=N\OCc1nc2ccccc2c(=O)n1/N=C/c1cc([N+](=O)[O-])ccc1O)c1ccccc1	i	?	10µM	i	?	i
COc1ccc(CCn2c(N)c(C#N)c3nc4ccccc4nc32)cc1OC	i	i	i	?	?	?
SMILES	Giardia kill	Gal4-VP16 FLuc	RORg inh	SW480 rerep	Chronic BCR inh	MCF10A rerep
C=CCS(=O)(=O)c1cccc2cccnc12	i	i	i	i	i	i
COc1ccc(N2CCN(C(=O)CCS(=O)(=O)c3ccc4c(c3)CCN4C(=O)C3CC3)CC2)cc1	i	i	i	5.8µM	i	?
CCCN1C(=O)c2ccc(C(=O)Nc3nccs3)cc2C1=O	i	?	10µM	i	?	i
CC(C)N1CCC(NC(=O)NC2CCCCC2)CC1	i	i	i	i	i	i
Fc1ccccc1NC(=S)N1CCN(C/C=C/c2ccccc2)CC1	i	?	?	i	i	i
CCOC(=O)c1sc(NC(=O)CSc2n[nH]c(-c3ccc(Cl)cc3Cl)n2)c(C#N)c1C	i	?	11µM	i	i	i[0.0737 µM]
Fc1ccc(NC2=NCCCCC2)cc1	i	i	i	i	i	i
O=C(CN1CCc2ccccc2C1)Nc1ccccc1N1CCCCCC1	i	i	i	?	i	13µM
COc1ccc(NCC(=O)N/N=C/C2CCCCC2)cc1	i	i	i	?	i	i
Cc1ccc(CNC(=O)Cc2ccc(-n3cccc3)cc2)cc1	i	i	i	4.1µM	i	5.8µM
COc1ccc(S(=O)(=O)Nc2cc(Sc3ncn[nH]3)c(O)c3ccccc23)cc1	i	7.1µM	5µM	nt	?	nt
CCN(CC)CCNc1nc2c(c(=O)n(C)c(=O)n2C)n1C/C=C(/C)Cl	i	i	i	i	i	16µM
CC(C)(C)c1ccc2c(c1)OC(C(=O)N/N=C\c1ccc(-c3cccc(C(=O)O)c3)o1)CO2 (centres undefined)	i	i	i	i	i	i
CCCc1cc(N2CCCC2)n2nc(C)c(-c3ccccc3)c2n1	i	i[0.365 µM]	?	i	?	?
O=C(O)c1cc(-c2ccc3c(c2)OCO3)nc2ccccc12	i	i	i	i	?	i
CCOC(=O)N1CCC(Nc2ncnc3c2cnn3-c2ccc(Cl)cc2)CC1	i	i	8.9µM	i	?	i
COc1ccc(C(=O)Nc2ccc(Cl)cc2F)cc1S(=O)(=O)N1CCCC1	i	nt	nt	i	i	i
COC(=O)c1ccccc1NC(=S)NC(=O)c1ccc(C)cc1	i	?	16µM	i	?	i
c1cc(CNc2ccc3c(c2)OCO3)ccn1	i	i	i	i	?	i
Cc1cc(F)ccc1S(=O)(=O)NCC(c1ccco1)S(=O)(=O)c1cccs1 (centres undefined)	nt	nt	nt	nt	i	nt
O=[N+]([O-])c1ccccc1S(=O)(=O)N1CCN(c2nc(-c3cccs3)nc3ccccc23)CC1	i	nt	nt	nt	nt	nt
O=C1CCCCC1Sc1nnc(-c2ccc3c(c2)OCO3)o1 (centres undefined)	i	0.89µM	0.56µM	i	?	i
Cc1ccc(C)c(-c2ccc(C(=O)O)o2)c1	nt	i	13µM	nt	nt	nt
Cc1cnn(C(=O)Cn2nc(C(F)F)c(Br)c2C)c1	?	nt	nt	i	i	i
CCCOc1ccccc1NC(=O)/C=C/C(N)=O	i	4.47µM	3.98µM	12.6µM	?	4.47µM
CCOC(=O)c1cnc(-n2nc(C)cc2C)nc1N1CC(C)OC(C)C1 (centres undefined)	i	nt	nt	i	nt	i
O=C(Nc1cccnc1)c1ccc(-c2ccccc2)cc1	i	i	i	?	?	i
